The values that follow come from PubChem BioAssay AID2314 (National Center for Advancing Translational Sciences (NCATS), 2010).

The campaign covered roughly 300,000 compounds. About 37,000 (12%) were called active. This excerpt belongs to a sample that is enriched for actives. Values without a mark were called inactive. Cut-off read from the data, not from the text of the source: active = max response mostly above about 13% (no sharp cut-off); inactive = mostly below about 14%.

A short description of the assay: Cycloheximide Counterscreen for Small Molecule Inhibitors of Shiga Toxin. Note: read at 38.3 µM for the half of the compounds with a filed dose; 0% is about no effect. As to conditions: cell reporter, cycloheximide protein synthesis inhibition counterscreen; hits give high values. On the technique in general: Counterscreens check selectivity or assay interference.
For `COc1ccc(OC)c(NC(=O)CN(C)CCOc2ccc(Br)cc2)c1`, the max response was -3.46%. As to `O=C(Nc1cccnc1)c1noc2c1CCCCC2`, the max response is 32.5% (active). To `CNC(=O)c1cc2c(ccc3ccccc32)oc1=N` belongs 18.4%; to `Cc1ccc(CNC(=O)C(=O)c2cn(CC(=O)N3CCOCC3)c3ccccc23)cc1`, 17.6% (active). `Cc1ccc2c(c1)N(CC(=O)N1CCC(O)CC1)C(=O)CO2`: the max response is -1.82%. To `Cc1cc(=O)oc2c(C)c(OCC(=O)NCCc3ccc(S(N)(=O)=O)cc3)ccc12` belongs -1.87%. As for `Cn1c(=NC(=O)C2CC2)sc2cc(F)cc(F)c21`, the max response is -0.185%.

Consider `C/C=C/c1ccc(OCCCCN2CCC(C)CC2)c(OC)c1`, for which the max response is 0.514%. On to `Cc1ccc(S/C(=N\S(=O)(=O)c2ccc(Cl)cc2)c2ccccc2)cc1`, for which the max response is -3.74%. The figure for `CC(C)C(=O)Nc1c(C(=O)c2ccc(F)cc2)oc2ccccc12` is -1.75%; for `CCOC(=O)C1CCCN(C(=O)c2cncc(Br)c2)C1` (configuration not stated) it is -3.79%. On to `COc1ccc(Nc2ccc([N+](=O)[O-])cn2)cn1`, for which the max response was -2.61%. To `Cc1ccccc1-c1nnc(SCC(=O)NCc2ccc3c(c2)OCO3)n1C` belongs -2.35%; to `C/C(=N/OC(=O)c1ccc(Br)cc1)c1ccc(C)cc1`, 4.97%; to `CSCCC(NC(=O)c1cc([N+](=O)[O-])cc([N+](=O)[O-])c1)c1nc2ccccc2[nH]1` (configuration not stated), -1.41%. The figure for `Cc1cc(N)n2nc(-c3ccc(C(C)(C)C)cc3)cc2n1` is 46.8% (active); for `CCCc1cc(=S)n2c([nH]c3ccccc32)c1C#N` it is 9.34%. As for `N#Cc1ccc(C(=O)Nc2nc(-c3cccs3)c(C(=O)C(F)(F)F)s2)cc1`, the max response is 0.458%.

Regarding `COc1ccccc1NC(=O)CN(c1ccccc1OC)S(=O)(=O)c1ccccc1`, the max response is -1.65%.

Turning to `Cc1ccc(SC(=O)COc2ccc(C)c(C)c2)cc1`, the max response was -5.87%. As for `CC1CC(C)CN(CCCNC(=O)Cn2ncc3c([nH]c4ccccc43)c2=O)C1` (configuration not stated), the max response was -2.29%.

Turning to `CCOc1ccccc1-c1cc(C(=O)N/N=C(\C)c2cccnc2)c2ccccc2n1`, the max response is -1.08%. As for `NC(=O)C1CCN(C(=O)c2ccc3c(=O)n(Cc4cccc(Br)c4)c(=S)[nH]c3c2)CC1`, the max response is -3.9%. `CCn1nccc1C(=O)Nc1ccc(S(=O)(=O)NC23CC4CC(CC(C4)C2)C3)cc1`: the max response is 9.31%. As to `COc1ccc(CN2CCCC(N3CCc4ccccc4C3)C2)c(O)c1` (configuration not stated), the max response is -0.856%. The figure for `CC(C)(C)NC(=O)CN(Cc1cccs1)C(=O)CNS(=O)(=O)c1ccccc1` is 15.6% (active). To `O=C(CN1C(=O)c2cccnc2Oc2ccc(Cl)cc21)Nc1ccc(F)cc1` belongs -3.07%; to `Cc1nc(N2CCN(c3ccccn3)CC2)c2c(C)c(C(=O)Nc3ccc(F)c(Cl)c3)sc2n1`, -3.16%; to `COc1cc(Cl)ccc1OCc1cc(C(=O)N(C)CCc2c(C)n[nH]c2C)no1`, 32.5%. To `CC1CCc2c(sc(NC(=O)c3ccc(Cn4cc(Br)cn4)o3)c2C(N)=O)C1` (configuration not stated) belongs 0.185%; to `COc1ccc(/C=C(/CC(=O)Nc2ccc(C)cc2)c2nc3ccccc3s2)cc1`, 21.2% (active). Regarding `O=C(CSc1nnc2c(n1)[nH]c1ccccc12)NC1CCCCC1`, the max response is -2.06%. Take `Cc1ccc(C(=O)NNC(=O)c2cc3cc4ccccc4nc3s2)cc1`: the max response was -2.84%.

In the case of `O=C(CN1C(=O)c2cccc3cccc1c23)Nc1ccccc1`, the max response is -0.618%. `C/C(=N\NC(=O)c1cc2c(s1)CCC(C)C2)c1cccnc1` (configuration not stated): the max response was 19.2% (active).

For `COc1ccccc1CCNC(=O)c1c(C)nn(CC(C)C)c1Cl`, the max response is 39% (active).

Consider `CC(=O)c1nn(-c2cccc(Br)c2)cc1C(=O)c1cccc2ccccc12`, for which the max response was 4.07%. The figure for `O=S(=O)(c1cc(Cl)ccc1Cl)N1CCN(Cc2ccco2)CC1` is -2.5%; for `COc1ccc2c(c1)C(c1cccs1)=NNC(c1cccnc1)=N2` it is 18.1%. On to `O=C(CN1C(=O)S/C(=C\c2ccccc2F)C1=O)NCCCn1ccnc1`, for which the max response is -0.628%. `Cc1ccc(C)c(-n2c(SCC(=O)O)nc3sc4c(c3c2=O)CCCC4)c1`: the max response was -4.29%.

As to `C=CCNC(=S)N/N=C/c1ccc(OCc2ccccc2)cc1`, the max response is -1.7%. The figure for `CCOC(=O)C(C)n1cnc2sc(C)c(C)c2c1=O` (configuration not stated) is -0.534%; for `O=C(c1cccnc1)N1CCN(S(=O)(=O)c2cccs2)CC1` it is -2.02%. To `Cc1ccc(C(=O)NCC(=O)OCc2nnc(-c3ccccc3)o2)cc1` belongs 23.8% (active); to `COc1cc(CCC(=O)OCC(=O)Nc2cccc(S(N)(=O)=O)c2)cc(OC)c1OC`, -3.66%. To `OCCNc1nc2ccccc2n1-c1ncnc2sc3c(c12)CCC3` belongs -6.62%. Consider `O=C(CN1CCSCC1)N/N=C/c1ccc(Cl)cc1`, for which the max response was 11.3%. The figure for `O=C(c1cncc(Br)c1)N1CCN(c2ccc([N+](=O)[O-])cc2)CC1` is -2.1%. To `Cc1ccccc1-n1c(C)cc(/C=C2\NC(=O)NC2=O)c1C` belongs 52% (active). To `O=C(c1[nH]ncc1-c1ccc(Cl)cc1)C1CO1` (configuration not stated) belongs 16.3%; to `CN(C)CCN=c1cc(-c2ccccc2)oc2ccc(Cl)cc12`, 23.6% (active). Regarding `CSCC(=O)N1CCCC(C(=O)c2cc(F)ccc2F)C1` (configuration not stated), the max response is 5.48%. To `COc1ccc(Nc2nc(-c3ccccc3)cs2)cc1` belongs 46.6% (active); to `CCOC(=O)Cn1c(O)c(N=NC(=O)CNC(=O)Cc2ccccc2)c2ccccc21`, 5.93%; to `CSCc1ccc(C(=O)Nc2cc(C)cc(C)c2)cc1`, 41.7% (active).

For the molecule `COc1ccccc1NC(=O)CCN1CCN(c2ccc(Cl)cc2)CC1`, the max response is -0.528%.

`COc1ccc(CN2CCN(Cc3ccc(OC)c(OC)c3OC)CC2)cc1`: the max response was -4.12%. The figure for `Cc1cc(-c2ccc(C)c(S(=O)(=O)Nc3ccc(S(N)(=O)=O)cc3)c2)on1` is 4.89%. To `Cn1c(=O)c2c(nc(N/N=C/c3cccs3)n2Cc2ccc(Br)cc2)n(C)c1=O` belongs 10.1%; to `COc1ccccc1CNC(=O)C1CCN(C(=O)[C@@H]2Cc3ccccc3CN2)CC1`, 2.06%. On to `CN(C)S(=O)(=O)c1ccc2oc(SCC(=O)Nc3ccccc3F)nc2c1`, for which the max response was 40% (active).

As to `O=S(=O)(c1ccc(Cl)cc1)c1nc(-c2ccccc2F)oc1NCCN1CCOCC1`, the max response was 0.972%. To `CC(C)C(=O)OCC(=O)Nc1ccc2c(c1)CCC2` belongs 2.17%; to `Cc1ccc2c(c1)c1ncn(Cc3ccc(F)cc3)c(=O)c1n2C`, -2.24%; to `O=C(NCC(=O)N(c1ccccc1)C(C(=O)NCC1CCCO1)c1ccccc1)c1cccs1` (configuration not stated), -2%. As for `CSc1ccc(S(=O)(=O)N2CCC(C(=O)NCCc3ccccc3)CC2)cc1`, the max response is 0.47%. The figure for `COc1ccc(CCn2c(NN=C3CCCC3)nc3c2c(=O)[nH]c(=O)n3C)cc1` is 0.589%. Consider `COc1ccc(S(=O)(=O)NCCc2c[nH]c3ccccc23)cc1OC`, for which the max response is 2.61%. The figure for `COc1ccc(N2CCN(C(=O)c3ccc(N4CCCCS4(=O)=O)cc3)CC2)cc1` is -2.57%; for `CC1CCN(C(=O)c2ccc(S(=O)(=O)Cc3cc(F)ccc3F)c([N+](=O)[O-])c2)CC1` it is 0.662%; for `CCOC(=O)C(CC)Sc1ncnc2c1nnn2-c1ccc(F)cc1` (configuration not stated) it is -1.76%. Turning to `Cn1c(SCC(=O)NC2CCCCC2)nnc1-c1cc2ccccc2o1`, the max response was 10.2%.

Consider `CCc1ccc(NC2Nc3cc(C)nn3S2)cc1` (configuration not stated), for which the max response is 49.2% (active). For `Cc1ccc2c(c1)c1ncn(CCC3=CCCCC3)c(=O)c1n2C`, the max response was -3.65%.

Regarding `COc1ccc(OC)c(-c2csc(NC(=O)C3=NNC(=O)CC3)n2)c1`, the max response is 9%. As for `COC(=O)COc1ccc2c(c1C)O/C(=C\c1ccco1)C2=O`, the max response was 8.5%.

For the molecule `Cc1ccc(OCC(=O)N2CCN(C(=O)c3cccnc3)CC2)cc1`, the max response is -5.2%. To `CCc1nccn1CCC(=O)N1CCCC(N2CCN(c3ccccc3F)CC2)C1` (configuration not stated) belongs 15.2%; to `CCOc1cc(C(=O)O)ccc1OCCOc1ccccc1`, -8.53%; to `CC1=C(C)CC(C(=O)NC(C)CCc2ccccc2)C(C(=O)O)C1` (configuration not stated), 12.4%. For the molecule `CCOC(=O)c1c(C)[nH]c(C(=O)NCc2ccccc2OC)c1C`, the max response was 17% (active). The figure for `Cc1ccc(C)n1-c1ccncc1` is -5.57%; for `O=C(NCCCN1CCOCC1)c1cc(-c2ccccc2F)no1` it is 28% (active); for `O=C(NNC(=S)NC(=O)c1cn(-c2ccccc2)nc1-c1ccccc1)c1ccncc1` it is 2.78%. As for `COc1ccccc1C(=O)NC(=S)NC12CC3CC(CC(C3)C1)C2`, the max response was 13.4%. The figure for `Cc1ccc2cccc(S(=O)(=O)N3CCN(c4ccccc4F)CC3)c2n1` is -1.96%. To `CC(CN1CCCCC1)c1ccccc1` (configuration not stated) belongs -3.13%; to `O=C(Cc1cccs1)N1CCCC(c2nc(-c3ccc(S(=O)(=O)N4CCCC4)cc3)no2)C1` (configuration not stated), -2.82%; to `CC(c1ccccn1)N(C)C(=O)c1ccc2nc(Cc3cccc(Cl)c3)oc2c1` (configuration not stated), 52.7% (active). The figure for `Cc1cc(C)c(NC(=O)CS(=O)CC(=O)Nc2cccnc2)c(C)c1` (configuration not stated) is 3.39%; for `O=C(O)c1cccnc1NC1CCCC1` it is -2.86%.
